An excerpt weighted towards active compounds, which were near 6.9% of everything screened.
VDR inhibitor – blocks the human vitamin D receptor | AID 504847 | 400,000 compounds, 0.93% hits | VDR-SRC2-3 peptide fluorescence polarization, 2 h | Potency, µM, for the others: max response, negative = inhibition, hits mostly inhibitors; note: % is set by controls: 0 for no effect and ±100 for the full control effect
Target sequence (P11473 whole entry, looked up): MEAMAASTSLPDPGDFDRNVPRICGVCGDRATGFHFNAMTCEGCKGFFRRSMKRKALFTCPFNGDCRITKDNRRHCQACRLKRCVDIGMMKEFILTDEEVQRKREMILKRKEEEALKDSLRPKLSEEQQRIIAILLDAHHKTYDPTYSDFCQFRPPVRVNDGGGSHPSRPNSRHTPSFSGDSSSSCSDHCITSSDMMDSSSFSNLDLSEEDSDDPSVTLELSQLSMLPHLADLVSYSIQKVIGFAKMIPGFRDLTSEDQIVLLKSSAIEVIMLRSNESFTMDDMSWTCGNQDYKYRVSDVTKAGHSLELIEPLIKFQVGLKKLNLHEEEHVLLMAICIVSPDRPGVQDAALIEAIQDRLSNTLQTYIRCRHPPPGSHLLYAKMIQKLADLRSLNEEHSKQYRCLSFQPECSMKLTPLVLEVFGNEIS
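VDR–SRC2-3 interaction, FP format. Cmpds 23 nl via pintool, brief spin, 2 h ambient incubation.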
HP1b chromo inh – blocks HP1-beta chromodomain binding to methylated histone tails; AlphaScreen HP1-beta / biotin-H3K9me3 peptide binding; 390,000 compounds, 0.56% hits; Potency, µM (doses to about 114 µM), without a hit: at the top dose activity change, negative = inhibition, hits mostly inhibitors; P83916; note: nearly all actives have a fitted effect of over 70% in size
Target sequence (P83916 whole entry, looked up): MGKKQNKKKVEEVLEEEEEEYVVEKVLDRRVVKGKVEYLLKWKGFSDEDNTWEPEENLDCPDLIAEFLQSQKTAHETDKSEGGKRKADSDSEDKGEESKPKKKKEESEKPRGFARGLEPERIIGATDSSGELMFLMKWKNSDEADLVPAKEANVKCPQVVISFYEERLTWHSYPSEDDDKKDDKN
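AlphaScreen: HP1-beta (50 nM) preformed 30 min with biotin-H3(1-18)K9me3 peptide (50 nM) in PBS pH 7.4, 0.01% Tween-20. Compound added for 30 min at RT, then streptavidin donor/nickel chelate acceptor beads (10 ug/mL) for 30 min.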
PLK1 PBD block – blocks phosphopeptide binding to human PLK1 polo-box domain. P53350. Plk1 PBD binding of FITC phosphopeptide, fluorescence polarization. Potency, µM, for inactives: max response, negative = inhibition, actives largely listed as inhibitors. 360,000 compounds, 2.8% hits. AID 720504; note: series mostly up to about 57 µM; % is set by controls: 0 for no effect and ±100 for the full control effect; nearly all actives have a fitted effect of over 65% in size
JMJD2A Tudor – JMJD2A Tudor domain (human) inhibition. O75164. AlphaScreen JMJD2A-Tudor / H3K4me3 peptide binding. Potency, µM (doses to about 114 µM), inactives show at the highest dose activity change, negative = inhibition, most hits filed as inhibitors. 390,000 compounds, 4.4% hits; note: % is set by controls: 0 for no effect and ±100 for the full control effect; nearly all actives have a fitted effect of over 50% in size
BAZ2B inh – inhibitors of human BAZ2B bromodomain; AlphaScreen BAZ2B-H3K14Ac peptide displacement; Potency, µM (top dose mostly 114 µM), for the others: at the top dose activity change, negative = inhibition, actives largely listed as inhibitors; 360,000 compounds, 4.4% hits; AID 504333; note: % is set by controls: 0 for no effect and ±100 for the full control effect; nearly all actives have a fitted effect of over 60% in size
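Inhibition is scored as reduced AlphaScreen emission. The BAZ2B/b-H3(5-23)K14Ac complex (50 nM each) in PBS pH 7.4, 0.01% Tween-20 meets compound (up to 110 uM) for 30 min at RT before bead addition.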
L3MBTL1 block – L3MBTL1 (human) inhibition | Q9Y468 | AlphaScreen L3MBTL1–H3K9me1 peptide binding | Potency, µM (top dose mostly 57.1 µM), for the others: at the top dose activity, negative = inhibition, usual class: inhibitors | 230,000 compounds, 0.66% hits | AID 485360; note: % is set by controls: 0 for no effect and ±100 for the full control effect; nearly all actives have a fitted effect of over 60% in size
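L3MBTL1 (50 nM) pre-complexed 30 min with biotinylated H3(1-15)K9me1 peptide (75 nM), then compounds added for 30 min at room temperature; AlphaScreen streptavidin donor/nickel chelate acceptor beads (10 ug/mL final) read after 30 min dark incubation.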
Starred values were filed as active, the others as inactive; ? = inconclusive; . = no result shown; ! = a repeat was not active; [ ] = another dose, or the depositor's remark. Calls come from the whole dose curve; as a rule, active = well fitted curve in the direction sought with a large enough effect; inconclusive = small, poorly fitted or top-dose-only effect, or another doubt; inactive = no such curve, though single readings can be large; an effect the other way counts as inactive or inconclusive. Potency is the fitted concentration of half-maximal effect.

SMILES	VDR inhibitor	HP1b chromo inh	PLK1 PBD block	JMJD2A Tudor	BAZ2B inh	L3MBTL1 block
CC(=O)OCC(NC(=O)C1CCCN1C(=O)OC(C)(C)C)C1OC(n2cc(F)c(=O)[nH]c2=O)C(OC(C)=O)C1OC(C)=O (stereo not drawn)	-11.4%	20.4%	.	-18.6%	.	.
CC(C)(C)c1nnc(NC(=O)C2CCN(C(=O)c3ccccc3)CC2)s1	1.8%	22.6%	.	-9.9%	.	.
COc1cccc(C(=O)N(Cc2cccnc2)c2nc3c(OC)ccc(C)c3s2)c1OC	14.6%	6.0%	.	?	?	.
CN(C(=O)c1cc2c(s1)-c1ccc(Cl)cc1SC2)c1cccc(C(F)(F)F)c1	11.0%	68.5%	.	12.8%	9.4%	.
O=S(=O)(Nc1ncccn1)c1ccc(Cl)cc1	-4.6%	29.6%	-5.4%	-10.5%	-3.5%	-0.6%
COc1ccccc1-c1nc2s/c(=C\c3cccs3)c(=O)n2n1	-14.8%	-37.7%	-29.9%	-5.3%[11.4 µM]	-32.8%	.
OCC[C@@H]1C[C@H](O)[C@@H](O)[C@@]2(OCCCc3cc(C(F)(F)F)ccc32)O1	.	.	-10.5%	.	.	.
COc1ccc(/C=C/C(=O)OCC(=O)c2ccc3c(c2)NC(=O)CO3)cc1	7.5%	7.8%	-7.1%	-15.0%	2.4%	7.7%
COc1ccc(NC(=O)/C(=C/c2ccc3c(c2)OCO3)NC(C)=O)cc1	-4.3%	31.0%	-4.3%	-14.0%	-12.5%	3.7%
CC1=CC(C)(C)Nc2ccc(OC(=O)C(Cc3ccccc3)N3C(=O)c4ccccc4C3=O)cc21 (stereo not drawn)	-12.7%	?	-8.3%	?	?	-20.3%
COC(=O)c1cc2c(ccn2-c2ccc(F)cc2)n1Cc1ccc(OC)cc1	-2.3%	14.9%	3.8%	?	-37.0%	-7.2%
O=C(O)CCCCCNc1nc(=S)[nH]c2ccccc12	-0.9%	5.1%	-11.6%	22.4µM*	?	31.3%
Cc1ccc(OCC(=O)Nc2cccc(C(=O)OCc3cc(=O)n4c(C)csc4n3)c2)cc1	15.8%	31.9%	.	5.3%	-5.3%	.
O=c1c(-c2ccccc2)nc2cnc(Oc3ccccc3)nc2n1Cc1cccs1	-3.9%	.	.	.	.	.
Oc1ccc(F)c2cccnc12	39.8µM*	-18.0%	5.32µM*	10µM*	15.8µM*	?
COCCNCC(=O)N1CCCCCC1	1.0%	-29.5%	-14.0%	3.55µM*	50.1µM*	?
Cc1ccc(-c2csc(N3CCN(c4ccc5nc(-c6ccncc6)n(CCN6CCCCC6)c5c4)CC3)n2)cc1	-18.2%	?	?	44.7µM*	?	-28.6%
Cc1ccc2c(c1)C1(C(=O)N2)N2CCCC2C(C(=O)c2ccc3ccccc3c2)C12C(=O)Nc1ccccc12 (stereo not drawn)	-14.5%	?	-8.8%	50.1µM*	?	.
CCCN1CCc2c(sc(NC(=O)Cc3ccc(F)cc3)c2C(N)=O)C1	-16.6%	32.2%	-8.4%	-15.0%	-10.2%	.
CCOC(=O)C1CCN(Cc2cc(C(C)C)c(O)c(C(C)C)c2)CC1	-11.2%	19.7%	-9.0%	-13.0%	-21.6%	2.4%
O=C(OCc1ccccc1)c1ccc(NCc2cc(O)ccc2O)cc1	-21.5%	?	-6.0%	25.1µM*	.	.
CCN(CC)S(=O)(=O)c1ccc(NC(=O)C2c3ccccc3Oc3ccccc32)cc1	-13.6%	-2.1%	-9.7%	-18.6%	-4.7%	0.0%
COc1ccc(-c2cc(-c3ccc(Cl)cc3)c(C#N)c(SCC(=O)O)n2)cc1	-15.3%	?	?	79.4µM*	?	?
CC1CCC(NC(=O)c2cc(Cl)nc3ccccc23)CC1 (stereo not drawn)	12.1%	26.5%	-9.3%	-8.1%	7.6%	5.0%
COc1ccc(N=c2ssnc2Cl)cc1	?	?	1.68µM*	-16.8%[11.4 µM]	44.7µM*	-1.3%
SMILES	VDR inhibitor	HP1b chromo inh	PLK1 PBD block	JMJD2A Tudor	BAZ2B inh	L3MBTL1 block
COc1cccc2cc(-c3nc4sc5c(c4c(=O)[nH]3)CCC(C(C)(C)C)C5)c(=O)oc12 (stereo not drawn)	7.8%	19.9%	.	-1.6%	-37.5%	.
Cc1cccc(CNC(=O)c2ccc(NC(=O)C3=CSCCO3)cc2)c1	?	7.9%	26.7µM*	20µM*	-16.9%	.
CCOC(=O)C1=C(N)Oc2ccc(Br)cc2C1C(C#N)C(=O)OCC (stereo not drawn)	5.62µM*	.	.	.	.	.
COc1cc(OC)c(OC)cc1/C=C1\CCC(C2CCCC2)C1=O (stereo not drawn)	-18.2%	-2.6%	-3.5%	?	25.1µM*	-13.8%
COC(=O)C1=CO[C@@H](O)[C@@H]2C(CO)=CC[C@H]12	-1.4%	.	.	.	.	.
CCOc1ccccc1NC(=O)N1CCc2c(sc3c2CCCC3)C1c1ccccc1 (stereo not drawn)	6.2%	1.6%	.	-17.2%	-17.3%	.
Cc1ccc(-n2c(C)cc(C(=O)CSc3nncs3)c2C)cc1	-9.0%	-8.9%	0.0%	?	-65.0%	-10.5%
Cc1nc(-c2ccccc2)sc1CCNS(=O)(=O)c1ccc(Br)cc1	6.4%	17.2%[57 µM]	.	-9.7%	-3.3%	.
Clc1ccccc1OCCN1CCCCC1	-16.5%	?	-5.9%	22.4µM*	-2.8%	-8.9%
CC(C)N1C(=O)C(O)(c2c[nH]c3ccccc23)c2ccccc21 (stereo not drawn)	0.4%	15.5%	.	-20.5%	?	.
CC[C@H](CO)Oc1cc(NCc2cccc(N)c2)c2ncn(C(C)C)c2c1	.	.	1.0%	.	.	.
Cc1c(Br)c([N+](=O)[O-])nn1CC(=O)NCc1ccccc1	?	-1.3%	11.9µM*	-30.9%[11.4 µM]	-17.2%	-0.8%
O=C(/C=C/c1cccc([N+](=O)[O-])c1)Nc1cc(C(=O)O)cc(C(=O)O)c1	35.5µM*	?	10.6µM*	17.8µM*	?	.
CC(Oc1ccccc1)C(=O)Nc1nnc2n1CCS2 (stereo not drawn)	3.0%	-5.5%[57 µM]	.	28.2µM*	20µM*	.
Cc1[nH]c2c(C)cccc2c1CCNS(=O)(=O)c1cccc([N+](=O)[O-])c1	-9.2%	?	3.2%	?	50.1µM*	-3.7%
O=c1[nH]n(CCO)c(=O)c2cccnc12	4.4%	-13.6%	-5.1%	56.2µM*	?	-1.8%
O=C(NN=C1CCCCCCC1)c1ccc(F)cc1	-20.4%	-9.2%	18.9µM*	?	-13.1%	5.2%[11.4 µM]
COc1ccc(OC)c(NC(=O)CSc2nccn2-c2cc(C)cc(C)c2)c1	12.5%	?	.	10µM*	12.6µM*	.
Cc1c(OC(C)C(=O)NCc2ccccn2)ccc2c3c(c(=O)oc12)CCC3 (stereo not drawn)	?	41.3%	-6.5%	-20.1%	-3.6%	.
CCOc1ccc(-c2nc(=S)[nH][nH]2)cc1	-8.8%	-18.9%	-19.6%	7.08µM*	-1.8%	1.4%
CCCC(=O)Nc1nnc(S(=O)(=O)N2CCCCCC2)s1	12.9%	?	-9.8%	20µM*!	14.1µM*!	3.6%
